# Compound activity from PubChem BioAssay.
# The list is not random: actives were taken first. Their share in the collection is about 1.9%.
# RXFP1 ag – agonists of human relaxin receptor RXFP1; Q9HBX9; Potency, µM (titrated, usually from 57.5 µM), inactives show at the highest dose activation, hits mostly activators; actives 0.3% (n = 370,000); HEK293T-RXFP1 cAMP TR-FRET, 30 min; response scale: percent of porcine relaxin response, buffer zero; also: potency is read from the fitted curve at half-maximal effect; % is scaled to controls: 0 for no effect and ±100 for the full control effect; nearly all actives have a fitted effect of over 60% in size
#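 cAMP rise read by TR-FRET after 30 min, 37C compound exposure (up to 58 uM) in RXFP1-transfected HEK293 cells with Ro 20174 present. EC50 from Hill-equation fits, with 29 nM porcine relaxin as 100% and buffer as basal.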
# BRCA1 expr up – increases BRCA1 expression; MCF7-BRCA1-FFLuc reporter, luminescence, 48 h; response scale: scaled: vehicle 0%, 10 µM genistein 100%; Potency, µM (doses to about 46.1 µM), for inactives: at the highest dose activation, usual class: activators; actives 1.1% (n = 380,000); also: potency is read from the fitted curve at half-maximal effect; nearly all actives have a fitted effect of over 80% in size
#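 Quantitative HTS in MCF7 cells stably reporting BRCA1 expression via firefly luciferase. Compound treatment lasts 48 h at 37 °C in phenol-red free MEM. Activation is expressed relative to genistein at 10 microM and DMSO.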
# Giardia killer – Giardia lamblia killing; Giardia lamblia trophozoite viability; activity change, % at 7.66 µM, hits read low; actives 0.15% (n = 340,000); AID 540267; in the data active = activity change below about -80%; inconclusive = between about -30% and that limit;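 also: parasites exposed to compound for two days anaerobically before the ATP read; % is scaled to controls: 0 for no effect and ±100 for the full control effect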
#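 ATP-content bioluminescence gauges trophozoite survival. Cells (100/well) receive compound and incubate anaerobically for 48 hrs at 37 deg C; detection reagent follows for 15-30 min at room temperature.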
# RXFP1 antagonist – RXFP1 (human) relaxin receptor antagonism | Q9HBX9 | HEK293-RXFP1, relaxin-stimulated cAMP HTRF, 30 min; hits give low values | activity change, negative = inhibition, % at 57.5 µM | actives 0.59% (n = 350,000);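 active = activity change of -60% or lower, but not beyond a set lower limit; inconclusive = change between -60% and -40%, or beyond the set limit; inactive = change above -40%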; also: % is scaled to controls: 0 for no effect and ±100 for the full control effect
# NPSR antagonist – antagonists of human neuropeptide S receptor cAMP signaling | Q6W5P4 | CHO-NPSR cells, cAMP TR-FRET, antagonist mode | Potency, µM (highest dose often 38.3 µM), inactives show top-dose activity change, negative = inhibition, most hits filed as inhibitors | actives 1% (n = 220,000) | AID 1461; also: potency is read from the fitted curve at half-maximal effect; % is scaled to controls: 0 for no effect and ±100 for the full control effect; nearly all actives have a fitted effect of over 50% in size
# Target sequence (Q6W5P4 whole entry, looked up): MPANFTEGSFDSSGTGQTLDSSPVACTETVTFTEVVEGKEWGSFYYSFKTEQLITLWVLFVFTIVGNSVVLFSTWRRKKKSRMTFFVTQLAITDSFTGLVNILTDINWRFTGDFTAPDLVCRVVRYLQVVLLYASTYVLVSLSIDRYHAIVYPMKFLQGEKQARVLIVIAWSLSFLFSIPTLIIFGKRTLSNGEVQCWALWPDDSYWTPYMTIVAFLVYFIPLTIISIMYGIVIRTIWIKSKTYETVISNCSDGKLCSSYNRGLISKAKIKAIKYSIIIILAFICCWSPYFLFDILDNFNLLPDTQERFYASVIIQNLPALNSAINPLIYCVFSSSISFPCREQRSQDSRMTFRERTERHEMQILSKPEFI
# IL-2 act – activators of IL-2. AID 652025. IL-2 activation reporter assay, cell-based qHTS; stimulated with anti-CD3/CD4/CD28 beads; in transgenic mouse T cells. actives 0.065% (n = 360,000). activation, % (series mostly up to about 46 µM); in the data active = activation above about 50%; inconclusive = mostly about 30% to 49%; also: 0% is about no effect
#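 Unstimulated transgenic mouse T cells; 60-min compound exposure; bead-based TCR/CD4/CD28 stimulation; 18 h culture, 37 degrees C; dual fluorescence (EGFP, DsRed) plate cytometry.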
# An asterisk follows results filed as active; u = inconclusive; x = not tested or not shown; [ ] = dose if it differs, or a comment. Unless noted, calls follow the shape of the dose curve; as a rule, active = well fitted curve in the direction sought with a large enough effect; inconclusive = small, poorly fitted or top-dose-only effect, or another doubt; inactive = no such curve, though single readings can be large; an effect the other way counts as inactive or inconclusive.
SMILES,RXFP1 ag,BRCA1 expr up,Giardia killer,RXFP1 antagonist,NPSR antagonist,IL-2 act
CN(C)c1ccc(C=NC2CCc3ccccc32)cc1 (configuration not stated),x,3%,x,x,x,x
CCOC(=O)Cn1c(=O)n(C2CCCCC2)c2nc(-c3ccc(C(C)C)cc3)nc(C(N)=O)c21,0%,-13%,x,x,x,x
Cn1c(=O)c2c(nc(Cc3ccc(N)cc3)n2C)n(C)c1=O,16µM*,-6%,-4,-2,-20%,0
CCOC(=O)CN1C(=O)C(CC)Oc2ccccc21 (configuration not stated),0%,1%,0,13,6%[46.1 µM],0
COc1cc(C(CCN2CCCC2)c2c(OC)cc(OC)c3c2OC(=O)CC3c2ccc(N(C)C)cc2)cc(OC)c1OC (configuration not stated),x,x,3,x,x,x
COc1ccc(C(=O)N/N=C/C(=O)c2ccccc2)cc1,0%,5.6µM*,-22,6,x,-1
CCOC(=O)c1ccc(OCCN2C[C@H](O)[C@@H](O)[C@H](O)[C@H]2CO)cc1,x,x,x,-6,x,x
O=C(O)c1ccc(N/N=C/c2cc3ccccc3nc2Cl)cc1,-1%,29%,4,6,-35%,0
C/C(=C\C(=O)c1ccc(Br)cc1)Nc1ccc(Cl)cc1,-1%,2.8µM*,-8,-14,-24%,0
COc1ccc(N/C=C2\C(=O)CCc3c2oc2cc(Cl)c(O)c(Cl)c32)cc1,1%,-49%,-28,9,26%,268*
O=[N+]([O-])c1cc2oc3c(c2c(C=NCc2ccccc2)c1O)CCCC3,5%,-14%,-3,-18,10µM*,u
Cn1c(C(=O)NCc2cccc(Cl)c2)cc2oc3ccccc3c21,2%,44%,x,x,x,x
Cc1ccc(Cn2cc(SCC(=O)Nc3nccs3)c3ccccc32)cc1,-4%,29%,-7,5,10µM*,-4
Cc1ccc(CC(=O)NO)cc1,x,0%,x,x,x,x
O=C(COc1ncnc2cc(Cl)ccc12)c1ccc2c(c1)OCCO2,u,1.8µM*,6,-3,-15%,1
CCN(CC)c1ccc(C(=C2C=CC(=[N+](CC)CC)C=C2)c2ccc(S(=O)(=O)O)cc2S(=O)(=O)[O-])cc1,x,-55%,u,-90*,x,1
COCCN1C(=O)c2[nH]nc(-c3ccccc3O)c2C1c1ccc(Cl)c(Cl)c1 (configuration not stated),0%,x,x,-70*,x,x
CC1=NNC(=O)/C1=C\c1cn(-c2ccccc2)nc1-c1ccccc1,-5%,-95%,9,-73*,13µM*,-1
O=C(N/N=C/c1ccc([N+](=O)[O-])o1)c1cn(-c2ccccc2)nc1-c1ccc(Cl)cc1,1%,-12%,-90*,5,-27%,0
O=C(C(=Cc1ccccc1)CN1CCCCC1)c1ccccc1,x,-91%,-14,-72*,x,-8
COCCCNC1=C(Cl)C(=O)c2ccccc2C1=O,2%,-42%,-5,-7,u,-2
CCOc1ccc(-n2nc(CO)c(C(=O)NCc3ccccn3)n2)cc1,2%,x,x,-18,x,x
Cc1cc(S(=O)(=O)Nc2ccc(C(=O)NCC3(N4CCCCC4)CCCCC3)cc2)ccc1F,0%,-15%,-25,-77*,x,0
Cc1ccc(Sc2cnc3ccccc3n2)cc1,16%,7.1µM*,-17,-3,-9%[46.1 µM],1
COc1ccc(/C=C2\SC(=O)N(CCNC(=O)C3CSC4(C)CCC(=O)N34)C2=O)cc1 (configuration not stated),0%,29%,-15,0,x,-1
SMILES,RXFP1 ag,BRCA1 expr up,Giardia killer,RXFP1 antagonist,NPSR antagonist,IL-2 act
Cc1ccc(S(=O)(=O)N2CCN(c3nc(-c4cccs4)nc4c3ncn4COC(=O)C(C)(C)C)CC2)cc1,x,0%,-3,x,x,x
N#CC1c2ccccc2C=CN1C(=O)N(c1ccccc1)c1ccccc1 (configuration not stated),x,-89%,-14,-94*,x,-1
Cc1nc(-c2cccc(NC(=O)c3ccco3)c2)cs1,1%,39%,-1,2,x,-2
COc1ccccc1C1CCCN1Cc1nc(-c2cc3c(cc2Cl)OCO3)oc1C (configuration not stated),0%,-46%,5,-4,43%,0
O=C(Nc1cccc([N+](=O)[O-])c1)c1ccc([N+](=O)[O-])o1,x,-90%,x,2,x,-1
Nc1ncnc2c1nc(Cl)n2[C@@H]1O[C@H](CO)[C@@H](O)[C@@H]1O,x,-49%,-10,x,x,x
COc1cc2[nH]c(=S)n(CCCN3CCOCC3)c(=O)c2cc1OC,0%,6%,12,-68*,-23%[46.1 µM],-1
CCOC(=O)CSc1nc2ccc(C)cc2cc1C#N,0%,4µM*,-5,-19,-16%[46.1 µM],-1
CSc1ccccc1OCc1cc(C(=O)N[C@H]2CCCCNC2=O)no1,2%,11µM*,-12,-14,x,-3
Cc1c(C(=O)NNc2cc(=O)n(C)c(=O)n2C)cccc1[N+](=O)[O-],14µM*,15%,-11,25,6%,-2
O=C(NNCc1ccc(O)cc1)c1ccccc1Cl,-3%,13µM*,-18,-25,x,0
O=C(c1ccco1)N1CCN(c2c([N+](=O)[O-])nn(-c3cccc(Cl)c3)[n+]2[O-])CC1,1%,-37%,-87*,5,8%,0
CCOc1ccc2nc(SCc3ccc(OC)cc3)sc2c1,0%,47%,2,-18,0%,0
NC1[C@H]2CN(c3nc4c(cc3F)c(=O)c(C(=O)O)cn4-c3ccc(F)cc3F)C[C@@H]12 (some centres not stated),x,x,x,-31,x,x
O=C(C[n+]1ccccc1Cl)c1ccc(I)cc1,x,4%,x,x,x,x
N/C(=N\N=C\c1ccc([N+](=O)[O-])cc1)c1nonc1N,-1%,u,-14,-1,24%,0
COc1ccc(NC(=O)/C(C#N)=C\c2ccc(-c3cccc(C(=O)O)c3C)o2)cc1,-1%,82%,6,0,x,-2
COc1ccc2[nH]c3c(NCCC4=CCCCC4)ncnc3c2c1,-1%,0%,-9,-71*,-57%,-2
O=C(CSc1nnc(-c2c[nH]c3ccccc23)o1)N(Cc1ccccc1)c1ccc(F)cc1,-1%,-77%,-10,-17,7.9µM*,-3
CCCCCN=C(C)c1c(O)c2ccccc2oc1=O,0%,11µM*,2,-5,-22%[46.1 µM],0
Cc1ccc2c(c1)C1(C=CC(=O)C=C1)CC(=O)N2C,x,x,-8,x,x,x
C1=C(CCNc2ncnc3nc[nH]c23)CCCC1,3%,6.3µM*,0,x,10%,-1
